Experimental data from the supplement of paper PMC8975748.
Where a name gives a salt, the structure may show the parent alone. ± gives the standard deviation of the averaged measurements.

How the values were obtained:
[1] = system: Saccharomyces cerevisiae BY4741 SeMeCo community; assay: z-score of subpopulation abundance vs DMSO median, subpopulation auxotrophic for M; higher = larger share of this subpopulation than in DMSO controls; details: 10 µM; 24 h; SM minimal medium; subpopulation (auxotrophy): M
Method in brief: (§1)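 Scoring was based on each subpopulation's abundance, expressed as a z-score against the vehicle-well median. A Saccharomyces cerevisiae BY4741 community with four plasmids, each restoring one auxotrophy and encoding a distinct fluorescent protein, was pre-grown overnight to OD600 1.0, diluted to 0.3, and added at 70 µl to 384-well plates acoustically predosed with library drugs (10 µM final). It then grew 24 h in minimal SM medium before paraformaldehyde fixation and automated confocal microscopy, with single-auxotroph fluorescent strains setting thresholds and autofluorescence correction.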

[2] = system: Saccharomyces cerevisiae BY4741 SeMeCo community; assay: z-score of subpopulation abundance vs DMSO median, subpopulation auxotrophic for L; higher = larger share of this subpopulation than in DMSO controls; details: 10 µM; 24 h; SM minimal medium; subpopulation (auxotrophy): L
Method in brief: as §1

[3] = system: Saccharomyces cerevisiae BY4741 SeMeCo community; assay: z-score of subpopulation abundance vs DMSO median, subpopulation auxotrophic for U; higher = larger share of this subpopulation than in DMSO controls; details: 10 µM; 24 h; SM minimal medium; subpopulation (auxotrophy): U
Method in brief: as §1

[4] = system: Saccharomyces cerevisiae BY4741 SeMeCo community; assay: z-score of subpopulation abundance vs DMSO median, subpopulation auxotrophic for H; higher = larger share of this subpopulation than in DMSO controls; details: 10 µM; 24 h; SM minimal medium; subpopulation (auxotrophy): H
Method in brief: as §1

[5] = system: Saccharomyces cerevisiae BY4741 SeMeCo community; assay: z-score of subpopulation abundance vs DMSO median, subpopulation auxotrophic for LM; higher = larger share of this subpopulation than in DMSO controls; details: 10 µM; 24 h; SM minimal medium; subpopulation (auxotrophy): LM
Method in brief: as §1

[6] = system: Saccharomyces cerevisiae BY4741 SeMeCo community; assay: z-score of subpopulation abundance vs DMSO median, subpopulation auxotrophic for HM; higher = larger share of this subpopulation than in DMSO controls; details: 10 µM; 24 h; SM minimal medium; subpopulation (auxotrophy): HM
Method in brief: as §1

[7] = system: Saccharomyces cerevisiae BY4741 SeMeCo community; assay: z-score of subpopulation abundance vs DMSO median, subpopulation auxotrophic for UM; higher = larger share of this subpopulation than in DMSO controls; details: 10 µM; 24 h; SM minimal medium; subpopulation (auxotrophy): UM
Method in brief: as §1

[8] = system: Saccharomyces cerevisiae BY4741 SeMeCo community; assay: z-score of subpopulation abundance vs DMSO median, subpopulation auxotrophic for HL; higher = larger share of this subpopulation than in DMSO controls; details: 10 µM; 24 h; SM minimal medium; subpopulation (auxotrophy): HL
Method in brief: as §1

[9] = system: Saccharomyces cerevisiae BY4741 SeMeCo community; assay: z-score of subpopulation abundance vs DMSO median, subpopulation auxotrophic for HLU; higher = larger share of this subpopulation than in DMSO controls; details: 10 µM; 24 h; SM minimal medium; subpopulation (auxotrophy): HLU
Method in brief: as §1

[10] = system: Saccharomyces cerevisiae BY4741 SeMeCo community; assay: z-score of subpopulation abundance vs DMSO median, subpopulation auxotrophic for HLM; higher = larger share of this subpopulation than in DMSO controls; details: 10 µM; 24 h; SM minimal medium; subpopulation (auxotrophy): HLM
Method in brief: as §1

[11] = system: Saccharomyces cerevisiae BY4741 SeMeCo community; assay: z-score of subpopulation abundance vs DMSO median, subpopulation auxotrophic for HUM; higher = larger share of this subpopulation than in DMSO controls; details: 10 µM; 24 h; SM minimal medium; subpopulation (auxotrophy): HUM
Method in brief: as §1

[12] = system: Saccharomyces cerevisiae BY4741 SeMeCo community; assay: z-score of prototroph abundance vs DMSO median; higher = larger share of this subpopulation than in DMSO controls; details: 10 µM; 24 h; SM minimal medium; subpopulation (auxotrophy): Prototroph
Method in brief: as §1

[13] = system: Saccharomyces cerevisiae BY4741 SeMeCo community; assay: z-score of subpopulation abundance vs DMSO median, subpopulation auxotrophic for HU; higher = larger share of this subpopulation than in DMSO controls; details: 10 µM; 24 h; SM minimal medium; subpopulation (auxotrophy): HU
Method in brief: as §1

[14] = system: Saccharomyces cerevisiae BY4741 SeMeCo community; assay: z-score of subpopulation abundance vs DMSO median, subpopulation auxotrophic for LUM; higher = larger share of this subpopulation than in DMSO controls; details: 10 µM; 24 h; SM minimal medium; subpopulation (auxotrophy): LUM
Method in brief: as §1

[15] = system: Saccharomyces cerevisiae BY4741 SeMeCo community; assay: z-score of subpopulation abundance vs DMSO median, subpopulation auxotrophic for HLUM; higher = larger share of this subpopulation than in DMSO controls; details: 10 µM; 24 h; SM minimal medium; subpopulation (auxotrophy): HLUM
Method in brief: as §1

[16] = system: Saccharomyces cerevisiae BY4741 SeMeCo community; assay: mean cell size (pixel area) (pixels); higher = larger cells; details: 10 µM; 24 h; SM minimal medium
Method in brief: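 A fluorescent Saccharomyces cerevisiae BY4741 community carrying four plasmids was used, with each plasmid complementing one auxotrophy and bearing a fluorescent marker. An overnight preculture at OD600 = 1.0 was diluted to OD600 = 0.3, and 70 µl went into 384-well plates acoustically predosed with drug (final 10 µM) in SM medium for 24 h. After paraformaldehyde fixation, cells were imaged by automated confocal microscopy and analysed in Harmony, giving the mean cell pixel area per well. Each value is the average of 3 replicates. Same SeMeCo high-content imaging drug screen: Selleck FDA-approved drugs at 10 µM, 24 h in SM medium, 384-well plates, 3 replicates.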

`C[C@]12CC[C@@H]3c4ccc(OS(=O)(=O)O)cc4CC[C@H]3[C@@H]1CCC2=O` [Estropipate] was tested, and the “z-score of subpopulation abundance” value [1] was 0.08, the “z-score of subpopulation abundance” value [2] was -0.9 and the “z-score of subpopulation abundance” value [3] was -0.01. The “z-score of subpopulation abundance” value [4] was -0.96, the “z-score of subpopulation abundance” value [5] was -0.33 and the “z-score of subpopulation abundance” value [6] was -0.81. For the same compound, the “z-score of subpopulation abundance” value [7] was 0.16, the “z-score of subpopulation abundance” value [8] was -0.81 and the “z-score of subpopulation abundance” value [9] was -0.73. For the same compound, the “z-score of subpopulation abundance” value [10] was -0.64 and the “z-score of subpopulation abundance” value [11] was -0.32.
In the case of `Nc1nc(N)nc(-c2cc(Cl)ccc2Cl)n1` [Irsogladine], the “z-score of prototroph abundance” value [12] is reported as 1.03, the “z-score of subpopulation abundance” value [1] is reported as -0.36 and the “z-score of subpopulation abundance” value [2] is reported as -0.15. For the same compound, the “z-score of subpopulation abundance” value [3] was -1.06, the “z-score of subpopulation abundance” value [6] was -0.68 and the “z-score of subpopulation abundance” value [13] was -0.69. The “z-score of subpopulation abundance” value [7] was -1.92, the “z-score of subpopulation abundance” value [8] was -0.18 and the “z-score of subpopulation abundance” value [9] was 0.75. For the same compound, the “z-score of subpopulation abundance” value [10] was -0.41, the “z-score of subpopulation abundance” value [11] was -1.16 and the “z-score of subpopulation abundance” value [14] was -0.45. The “z-score of subpopulation abundance” value [15] was -0.22.
For `CC(C)NC(=N)NC(=N)Nc1ccc(Cl)cc1` [Proguanil], the “z-score of prototroph abundance” value [12] was 0, the “z-score of subpopulation abundance” value [1] was 0.65 and the “z-score of subpopulation abundance” value [2] was -1.12. For the same compound, the “z-score of subpopulation abundance” value [4] was -0.88, the “z-score of subpopulation abundance” value [5] was 0.02 and the “z-score of subpopulation abundance” value [6] was 0.11. The “z-score of subpopulation abundance” value [13] was -0.55, the “z-score of subpopulation abundance” value [7] was 0.61 and the “z-score of subpopulation abundance” value [8] was -0.81. The “z-score of subpopulation abundance” value [9] was -0.46, the “z-score of subpopulation abundance” value [10] was -0.27 and the “z-score of subpopulation abundance” value [11] was -0.17. For the same compound, the “z-score of subpopulation abundance” value [14] was -0.3 and the “z-score of subpopulation abundance” value [15] was -0.44.
With `CC[C@@H](CO)NCCN[C@@H](CC)CO` [Ethambutol 2HCl] the mean cell size [16] was 12.46 ± 0.11, the “z-score of prototroph abundance” value [12] was -0.36 and the “z-score of subpopulation abundance” value [1] was -0.81. For the same compound, the “z-score of subpopulation abundance” value [2] was 0.27, the “z-score of subpopulation abundance” value [5] was 0.23 and the “z-score of subpopulation abundance” value [6] was -0.9. For the same compound, the “z-score of subpopulation abundance” value [7] was 1.23, the “z-score of subpopulation abundance” value [8] was 0.36 and the “z-score of subpopulation abundance” value [9] was 0.56. The “z-score of subpopulation abundance” value [10] was 0.16, the “z-score of subpopulation abundance” value [11] was 0.7 and the “z-score of subpopulation abundance” value [14] was 1.15. For the same compound, the “z-score of subpopulation abundance” value [15] was 0.6.
For `C[C@]12CCC(=O)C=C1[C@@H]1C[C@@H]1[C@H]1[C@@H]3[C@@H]4C[C@@H]4[C@@]4(CCC(=O)O4)[C@@]3(C)CC[C@@H]12` [Drospirenone], the mean cell size [16] was 12.53 ± 0.089, the “z-score of prototroph abundance” value [12] was -0.22 and the “z-score of subpopulation abundance” value [1] was 0.59. The “z-score of subpopulation abundance” value [2] was -0.08, the “z-score of subpopulation abundance” value [3] was -0.17 and the “z-score of subpopulation abundance” value [4] was -0.17. The “z-score of subpopulation abundance” value [5] was 1.26, the “z-score of subpopulation abundance” value [6] was 0.03 and the “z-score of subpopulation abundance” value [13] was 0.03. The “z-score of subpopulation abundance” value [7] was -0.14, the “z-score of subpopulation abundance” value [8] was 0.14 and the “z-score of subpopulation abundance” value [9] was 0.26. The “z-score of subpopulation abundance” value [10] was 0.31, the “z-score of subpopulation abundance” value [11] was -0.41 and the “z-score of subpopulation abundance” value [14] was 0.85.
`C=C1c2cccc(O)c2C(O)=C2C(=O)[C@]3(O)C(O)=C(C(N)=O)C(=O)[C@@H](N(C)C)[C@@H]3[C@@H](O)[C@H]12` [Methacycline HCl] was tested, and the “z-score of prototroph abundance” value [12] was 0.09, the “z-score of subpopulation abundance” value [1] was 0.2 and the “z-score of subpopulation abundance” value [2] was 1.08. The “z-score of subpopulation abundance” value [3] was -0.83, the “z-score of subpopulation abundance” value [4] was 2.58 and the “z-score of subpopulation abundance” value [5] was 0.5. The “z-score of subpopulation abundance” value [13] was -0.49, the “z-score of subpopulation abundance” value [7] was -0.59 and the “z-score of subpopulation abundance” value [8] was 1.43. The “z-score of subpopulation abundance” value [9] was -0.87, the “z-score of subpopulation abundance” value [10] was 0.92 and the “z-score of subpopulation abundance” value [11] was -0.03. The “z-score of subpopulation abundance” value [15] was -0.19.
In the case of `Cc1ccsc1/C=C/C1=NCCCN1C` [Morantel tartrate], the mean cell size [16] is reported as 12.28 ± 0.098, the “z-score of prototroph abundance” value [12] is reported as 0.27 and the “z-score of subpopulation abundance” value [1] is reported as 0.85. For the same compound, the “z-score of subpopulation abundance” value [2] was -1.36, the “z-score of subpopulation abundance” value [3] was 0.23 and the “z-score of subpopulation abundance” value [4] was -1.74. The “z-score of subpopulation abundance” value [5] was -0.48, the “z-score of subpopulation abundance” value [6] was -0.19 and the “z-score of subpopulation abundance” value [13] was 0.3. For the same compound, the “z-score of subpopulation abundance” value [7] was 0.1, the “z-score of subpopulation abundance” value [8] was -0.87 and the “z-score of subpopulation abundance” value [9] was -0.25. For the same compound, the “z-score of subpopulation abundance” value [10] was -0.2, the “z-score of subpopulation abundance” value [14] was -0.24 and the “z-score of subpopulation abundance” value [15] was -0.47.
